# The full list was thinned out, with hits kept by preference.
# 12-LOX inh: blocks human arachidonate 12S-lipoxygenase; purified 12hLO, xylenol orange hydroperoxide absorbance; Potency, µM (titrated, usually from 108 µM), for the others: at the highest dose activity change, negative = inhibition, actives largely listed as inhibitors; 1.1% of 580,000 active; AID 1671190; note: potency is the fitted concentration of half-maximal effect
# Target sequence (P18054 whole entry, looked up): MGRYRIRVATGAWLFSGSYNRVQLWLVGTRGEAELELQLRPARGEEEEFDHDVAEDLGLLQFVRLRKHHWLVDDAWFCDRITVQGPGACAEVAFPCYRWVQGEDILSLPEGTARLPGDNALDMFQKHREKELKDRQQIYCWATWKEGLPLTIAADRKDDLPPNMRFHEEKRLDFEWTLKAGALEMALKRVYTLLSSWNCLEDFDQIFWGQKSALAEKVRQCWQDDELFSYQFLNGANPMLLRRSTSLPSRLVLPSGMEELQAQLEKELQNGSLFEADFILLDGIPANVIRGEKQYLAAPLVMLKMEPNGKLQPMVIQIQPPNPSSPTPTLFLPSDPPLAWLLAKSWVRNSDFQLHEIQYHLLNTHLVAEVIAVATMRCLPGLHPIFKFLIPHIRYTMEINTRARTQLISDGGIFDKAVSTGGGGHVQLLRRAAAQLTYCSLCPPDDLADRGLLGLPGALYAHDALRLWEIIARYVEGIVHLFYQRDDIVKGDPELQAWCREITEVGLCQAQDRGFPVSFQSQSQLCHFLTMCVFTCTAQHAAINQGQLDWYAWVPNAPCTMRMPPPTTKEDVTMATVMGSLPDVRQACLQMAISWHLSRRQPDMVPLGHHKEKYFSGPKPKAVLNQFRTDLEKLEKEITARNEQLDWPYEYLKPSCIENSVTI
#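 Purified human 12hLO at 150 nM in 25 mM Hepes, 0.01% Triton X-100, pH 7.0, preincubated 15 min at room temperature with compound. Reaction started with 40 uM arachidonic acid, 30 min at room temperature. Hydroperoxide measured by Fe-xylenol orange, 573/405 nm absorbance ratio.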
# IL1B secr inh: blocks inflammasome-driven IL-1 beta release | 4.7% of 360,000 active | THP-1 LPS/ATP IL-1B secretion, AlphaLISA, 16 h; stronger effect = lower value | AID 743279 | activity change, % at 57.5 µM; in the data active = activity change below about -50%; inconclusive = mostly about -30% to -49%
#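 Secreted IL-1B measured by AlphaLISA bead assay after 16 h compound exposure of THP-1 cells; compounds (final up to 57.5 uM) added 1 h before LPS (250 ng/mL) and ATP (1.25 mM) stimulation; lower signal means less secretion.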
# DT40 TDP1 no CPT: qHTS for Inhibitors of human tyrosyl-DNA phosphodiesterase 1 (TDP1): qHTS in cells in absence of CPT; DT40 Tdp1-/- hTDP1 cells, no CPT, ATP luminescence, 48 h; Potency, µM (titrated, usually from 46.2 µM), for the others: top-dose activity change, negative = growth inhibition, most hits filed as inhibitors; 15% of 420,000 active; AID 686978, 2013; note: potency is the fitted concentration of half-maximal effect; nearly all actives have a fitted effect of over 55% in size
#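 Chicken DT40 Tdp1-/- cells complemented with human TDP1, screened without camptothecin (DMSO vehicle only), 400 cells/well. Compounds pin-transferred, cells incubated at 37 °C for at least 48 hr. Growth read as ATP-dependent luminescence (CellTiter-Glo, 30 min at RT).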
# HT1080-NT tox: kills 2HG-producing HT-1080-NT fibrosarcoma cells | HT-1080-NT fibrosarcoma viability, CellTiter-Glo ATP luminescence, 48 h | Potency, µM (series often up to 46.1 µM), without a hit: top-dose activity, negative = less viability, most hits filed as cytotoxic | 1.6% of 360,000 active | AID 686970;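 note: NT is the 2HG producing partner of a matched IDH1 knockdown line; potency is the fitted concentration of half-maximal effect; 0% = DMSO-treated cells and -100% = media-only wells without cells; nearly all actives have a fitted effect of over 55% in size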
#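 Fibrosarcoma NT cells, 750 per well in 5% FBS RPMI, were exposed to compound for 48 hours. Viability: CellTiter-Glo luminescence.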
# HT1080 IDH1KD tx: HT-1080 IDH1 knockdown cell toxicity (counter line); Potency, µM (doses to about 46.1 µM), for the others: at the top dose activity, negative = toxicity, usual class: cytotoxic; 2% of 360,000 active; HT-1080 IDH1 knockdown viability, ATP luminescence, 48 h;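 note: potency is the fitted concentration of half-maximal effect; 0% = DMSO wells and -100% = cell-free medium wells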
#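 Assay cells: HT-1080 with IDH1 knockdown, 750 per well, RPMI/5% FBS. Exposure: 48 h at 37 °C following 2 h pre-incubation. Read: CellTiter-Glo luminescence; fitted concentration-response, curve class assigned.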
# TDP1 cell CPT: growth inhibition of DT40 Tdp1-/-;hTDP1 cells with camptothecin (screen for TDP1 inhibitors); chicken DT40 Tdp1-/-;hTDP1 cells + 20 nM CPT, ATP luminescence, 48 h; Potency, µM (series often up to 46.2 µM), for the others: top-dose activity change, negative = growth inhibition, usual class: inhibitors; 12% of 420,000 active; AID 686979; note: potency is the fitted concentration of half-maximal effect; nearly all actives have a fitted effect of over 55% in size
#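 Chicken DT40 Tdp1-/- cells complemented with human TDP1, 400 cells/well, exposed to compounds plus 20 nM camptothecin for at least 48 h at 37 C; viability read as ATP content by CellTiter-Glo luminescence.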
# Active calls of the source: *; ? = inconclusive; . = no result given; ! = a repeat was not active; [ ] = remark or other dose. Unless noted, calls come from the whole dose curve; as a rule, active = well fitted curve in the direction sought with a large enough effect; inconclusive = small, poorly fitted or top-dose-only effect, or another doubt; inactive = no such curve, though single readings can be large; an effect the other way counts as inactive or inconclusive. Unless noted, % is set by controls: 0 for no effect and ±100 for the full control effect.
SMILES,12-LOX inh,IL1B secr inh,DT40 TDP1 no CPT,HT1080-NT tox,HT1080 IDH1KD tx,TDP1 cell CPT
O=C(Nc1ccncc1)OCc1ccccc1,0%,-16,21µM*,-14%,-6%,?
CCOc1ccc(C(=O)N2CCC3(CC2)N=C(c2ccc(Cl)cc2)NO3)cc1,13%,.,.,.,.,.
COP(=O)(OC)c1nc(-c2ccc(C)cc2)oc1N1CCCCC1,0%,?,15µM*,0%,-3%,?
Cc1cnc(C(=O)N2CCC(c3noc(-c4cnccn4)n3)C2)cn1 (configuration not stated),41%,.,.,.,.,.
Cc1ccc2nc(C)c(C(=O)NN=C3CCN(C)CC3)n2c1,12%,65,8%,5.2µM*,5.2µM*,6%
CCN1C(=O)N[C@H](c2ccc(Br)cc2)C(C(C)=O)=C1C,-16%,36,16µM*,2%,3%,21µM*
CCCCC[C@H](C)N1C[C@H](COCc2ccccc2)Oc2cc(N3CCC[C@H]3CO)ccc2S1(=O)=O,42%,-55*,21µM*,?,?,?
Cc1ccc(Cl)cc1N1C(=O)N(CC(=O)N2CCCCCC2)c2ccccc2S1(=O)=O,4%,.,.,.,.,.
COc1ccc(CCNCC2C(Oc3ccc(Cl)cc3)C(=O)N2c2ccccc2C)cc1OC (configuration not stated),-6%,-73*,23µM*,?,?,?
CCC(=O)Oc1ccc(C(=O)Nc2ccc3c(c2)OCO3)cc1,11%,-58*,21µM*,?,?,?
CC(=O)Nc1ccc2nc(NC(=O)CS(=O)(=O)c3ccc(C)cc3)sc2c1,?,.,?,.,.,-25%
O=C1OC2(c3ccccc31)c1cc(Br)c(O)c(Br)c1Oc1c2cc(Br)c(O)c1Br,.,.,-21%,.,.,-7%
COc1ccc(C(=O)Nc2ccc3nc(SCC(=O)N4CCc5ccccc54)sc3c2)cc1,-19%,.,5.2µM*,.,.,2.9µM*
Cc1cnc(C(=O)N2CCN(C(=O)N3CC4CC(C3)[C@H]3CCCC(=O)N3C4)CC2)cn1 (some centres not stated),18%,.,.,.,.,.
CCCCC(=O)NC(c1ccco1)c1cc(Cl)c2cccnc2c1O (configuration not stated),?,92,16µM*,?,9.2µM*,?
CC[C@]12c3[nH]c4cc(-c5ccco5)ccc4c3CCN1C(=O)[C@@H](CC(=O)NCC13CC4CC(CC(C4)C1)C3)C[C@@H]2C(=O)N1CCN(C(=O)c2ccco2)CC1,-13%,-54*,21µM*,?,?,9.2µM*
CCOC(=O)C1(C)Oc2ccccc2C(c2ccc(OC)cc2)=C1C(=O)OC (configuration not stated),-12%,-12,?,1%,-3%,?
O=C(O)CCC(=O)c1ccc(C2CCCCCC2)cc1,1%,29,-8%,22%,2%,0%
COc1cccc(Cn2c(=O)n(-c3cc(C)cc(C)c3)c(=O)c3oc4ccccc4c32)c1,9%,.,16µM*,.,.,?
O=C1NN(c2ccccc2)C(=O)/C1=C/c1ccc(Sc2ccc(Cl)cc2)o1,16µM*,15,21µM*,-9%,-6%,?
CCOC(=O)c1[nH]c(C)c(C(=O)c2cc(F)ccc2F)c1C,-11%,54,0.82µM*,0.71µM*,0.45µM*,0.82µM*
CCCc1ccc(S(=O)(=O)N2CCN(C(C)C(=O)NCc3ccccc3)CC2)cc1 (configuration not stated),-15%,18,?,-1%,-8%,?
O=C(CC1C(=O)NCCN1Cc1ccc(-c2ccccc2)cc1)NCCOc1cccnc1 (configuration not stated),0%,-3,16µM*,-10%,-11%,?
CS(=O)(=O)c1ccc(Cl)c(NC(=O)c2cnccn2)c1,79%,.,.,.,.,.
O=Nc1c(O)[nH]c2ccc(Cl)c(Cl)c12,?,-95*,?,?,?,?
SMILES,12-LOX inh,IL1B secr inh,DT40 TDP1 no CPT,HT1080-NT tox,HT1080 IDH1KD tx,TDP1 cell CPT
Cc1cc(C(=O)N2CC(N(C)Cc3cccnc3)C2)n[nH]1,42%,.,.,.,.,.
CCN(CC)c1ccc(NC(=O)c2sc3ccccc3c2Cl)cc1,-27%,.,21µM*,.,.,21µM*
Cc1ccc(NC(=O)CN(Cc2cccs2)CC2CCCO2)cc1 (configuration not stated),-9%,.,.,.,.,.
CC[C@@]1(C(=O)O)C[C@H](C(=O)NCc2cccnc2)[C@H](c2ccc(F)cc2)N1C,26%,.,.,.,.,.
CCOC(=O)c1ccc(NC(=O)CNNC(=O)COc2ccccc2C)cc1,193%,-22,?,-3%,3%,-27%
O=C(COc1ccccc1[N+](=O)[O-])Nc1ccc(N2CCN(C(=O)c3cccs3)CC2)cc1,351%,?,6.5µM*,-19%,?,4.6µM*
O=c1ccc(-c2ccccc2)nn1Cc1ccccc1F,-11%,-62*,-19%,-5%,-20%,-12%
Cc1ccccc1-c1nc2cc(Cl)ccc2c(=O)o1,?,0,16µM*,0%,-3%,?
CCOc1ccc(S(=O)(=O)N(CC(=O)NCCSc2ccc(C)cc2)c2ccccc2)cc1,-10%,.,-19%,.,.,-20%
O=C1CC(c2ccccc2)N(C(=O)C2CC2)CCCN(C(=O)NCc2ccc(F)cc2)CCN1 (configuration not stated),21%,.,.,.,.,.
CCC(CC)C(=O)NCCc1cc2ccc(C)cc2[nH]c1=O,-3%,10,-26%,6%,11%,-1%
Cc1ccc(C(=O)Nc2ccc(Cl)c(-c3nc4ncccc4o3)c2)c(C)c1,-11%,.,?,.,.,?
O=C(CN1C(=O)/C(=C\c2ccco2)SC1=S)Nc1ccc(O)cc1C(=O)O,25µM*,-1,0%,1%,0%,-8%
CCNC(=O)C(=O)Nc1ccc2c(c1)N(S(=O)(=O)c1cccs1)CCC2,7%,21,?,0%,-14%,?
Cc1oc(-c2cccc(Cl)c2)nc1Cn1c(SCc2ccc(F)cc2)nc2cccnc21,-15%,.,26µM*,.,.,26µM*
Cc1nc2c(c(C)nn2-c2ccccc2)c(C)c1CCC(=O)Nc1ccc(CN2CCCC2)cc1,0%,-97*,?,15µM*,21µM*,16µM*
O=C(c1ccc(Cl)cc1)c1c[nH]c(C(=O)C(Cl)(Cl)Cl)c1,?,-112*,12µM*,5%,10%,12µM*
C[C@@H]1CN([C@@H](C)CO)C(=O)c2cccc(NC(=O)C3CCCCC3)c2O[C@@H]1CN(C)Cc1ccc(Cl)c(Cl)c1,1%,-90*,21µM*,?,?,10µM*
COCCCNC(=O)c1cn(C)c(=O)c2cc(OC)c(OC)cc12,5%,10,-4%,10%,4%,13%
O=S(=O)(c1ccccc1C(F)(F)F)N1CCN(S(=O)(=O)c2ccccc2C(F)(F)F)CC1,3%,0,-18%,6%[9.24 µM],-2%,?
Cc1nc2nc(NCc3c(F)cccc3Cl)[nH]n2c(=O)c1Cl,1%,.,.,.,.,.

# Assay outcomes: PubChem, National Center for Advancing Translational Sciences (NCATS)
